For 15 molecules, composite z-score and composite Z-score results are on record in PubChem BioAssay.

The target in assay [1] is Albumin (Bos taurus) (UniProt P02769). Description: bovine serum albumin binders on microarray, profiling panel, artefact control for SMM control protein annotation, biochemical, small-molecule microarray, Alexa647 label, 635/667 nm fluorescence (AID 1118).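 Further: score merges 667 nm emission intensity and signal-to-noise per printed compound spot.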 The settings on record: BSA-A647 binding, fluorescence 635 nm, higher = more signal.
Albumin (Bos taurus), sequence (P02769 whole entry, looked up): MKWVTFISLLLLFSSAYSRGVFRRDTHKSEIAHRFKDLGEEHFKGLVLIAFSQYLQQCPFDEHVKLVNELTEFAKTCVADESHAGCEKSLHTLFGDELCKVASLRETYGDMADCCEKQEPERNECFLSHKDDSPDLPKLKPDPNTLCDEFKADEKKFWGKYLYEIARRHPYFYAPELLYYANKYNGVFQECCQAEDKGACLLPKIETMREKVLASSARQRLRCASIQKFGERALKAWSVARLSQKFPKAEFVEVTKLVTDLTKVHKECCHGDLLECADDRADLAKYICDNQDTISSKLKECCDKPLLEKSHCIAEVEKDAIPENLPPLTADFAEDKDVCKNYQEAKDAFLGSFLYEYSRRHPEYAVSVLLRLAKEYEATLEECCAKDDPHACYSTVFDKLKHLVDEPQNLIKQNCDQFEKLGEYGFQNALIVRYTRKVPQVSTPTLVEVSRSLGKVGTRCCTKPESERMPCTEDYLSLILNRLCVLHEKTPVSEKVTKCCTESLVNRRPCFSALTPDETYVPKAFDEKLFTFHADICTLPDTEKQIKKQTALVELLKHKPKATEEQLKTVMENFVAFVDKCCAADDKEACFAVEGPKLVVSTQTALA
Assay [2] in a line: small-molecule microarray binders of probe aXIP, primary screen, biochemical, NeuroSMM set, 635/667 nm fluorescence (AID 1119).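 Further: probe is the protein aXip251-270 applied at 1 µg/mL to compound-printed slides; binding of probe to printed compounds measured as 667 nm fluorescence plus signal to noise.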 To be noted: higher = more signal, called active from +8 up or from −8 down.
Assay [3] can be described thus: small-molecule binders of probe aNOTCH3, primary screen, biochemical, small-molecule microarray, 635/667 nm fluorescence (AID 1120).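 Further: probe is a biotin-tagged antibody raised against NOTCH3 rather than NOTCH3 protein; score merges spot fluorescence near 667 nm with spot signal to noise.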 The settings on record: higher = more signal.
Assay [4] is described as follows: small-molecule binders of probe aNOTCH2, primary screen, biochemical, small-molecule microarray, 635/667 nm fluorescence (AID 1121).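 Further: score merges feature fluorescence read at 667 nm with its signal to noise.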 To be noted: higher = more signal.
The target in assay [5] is Carbonic anhydrase 2 (Homo sapiens) (UniProt P00918). Description: CAII small-molecule binders, profiling panel, biochemical, small-molecule microarray, Alexa647-labelled CAII (AID 1122). The settings on record: CAII-A647 binding fluorescence, higher = more signal.
Assay [6] in a line: COS7 lysate on small-molecule microarray, probe aHis, 635 nm (AID 1123).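 Further: z-score combines 667nm fluorescence intensity with signal-to-noise per printed compound spot.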 The settings on record: COS7 cell lysate, fluorescence, higher = more signal.
A short description of assay [7]: compound binding in COS7 lysate, probe aLAP1, primary screen, cell lysate, small-molecule microarray (AID 1124).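 Further: lysate comes from COS7 cells expressing LAP1 and is applied at 0.3 µg/mL; score merges spot fluorescence near 667 nm with signal-to-noise over triplicate slides.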 The settings on record: probe aLAP1, fluorescence, higher = more signal.
For assay [8], the system named is Sam68 (KHDRBS1). Description: Sam68 small-molecule binders, primary screen, biochemical, small-molecule microarray, 635 nm fluorescence (AID 1125).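 Further: score merges 667 nm channel intensity with signal to noise over triplicate slides.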 To be noted: small-molecule microarray binding, higher = more signal.
In assay [9] the test system is Chordin-like protein 2 (CHRDL2). Description: CHRDL2 small-molecule binders, primary screen, biochemical, small-molecule microarray, 635 nm fluorescence (AID 1126).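 Further: printed compound slides probed with Chrdl2 protein at 4 µg/mL for 1 h at 4 C; score merges 667 nm emission intensity with signal to noise over three replicate slides.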 To be noted: small-molecule microarray binding, fluorescence 635 nm; higher = more signal.
For assay [10], the target named is Concanavalin-A (Canavalia ensiformis) (UniProt P02866). Description: ConA small-molecule binders, primary screen, artefact control for SMM control protein annotation, biochemical, small-molecule microarray, Alexa647 label, 635 nm (AID 1127).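 Further: z combines 667 nm emission intensity with signal-to-noise across three replicate slides.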 The settings on record: ConA-A647 binding fluorescence, higher = more signal.
Concanavalin-A (Canavalia ensiformis), sequence (P02866 whole entry, looked up): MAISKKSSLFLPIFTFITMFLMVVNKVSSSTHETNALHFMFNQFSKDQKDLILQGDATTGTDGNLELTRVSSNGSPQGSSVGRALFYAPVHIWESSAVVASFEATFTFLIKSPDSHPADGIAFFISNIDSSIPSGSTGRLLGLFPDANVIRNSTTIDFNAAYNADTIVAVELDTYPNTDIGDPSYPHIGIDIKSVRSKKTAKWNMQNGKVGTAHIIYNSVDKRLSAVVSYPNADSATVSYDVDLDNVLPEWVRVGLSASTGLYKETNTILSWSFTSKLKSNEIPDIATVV

Each structure is given as a SMILES string. Calls of active or inactive are those of the source.

As for `C=CCNC(=O)[C@@H]1[C@H]2C(=O)O[C@H](c3ccccc3)[C@H](c3ccccc3)N2[C@H](c2ccc(O)cc2)[C@@]12C(=O)N(C(=O)OCCOC)c1ccc(C#CCC(C(=O)OC)C(=O)OC)cc12`, the composite z-score in [1] is 0.366; in assay [3] it was 0.0813; in assay [4], -0.084; in assay [5] it was 0.271; in [6] it was 1.33; in [7], 0.793. Also, the figures for the composite z-score in assay [8], in assay [9] and in [10] were 1.3, 0.413 and 0.601, respectively. Besides, the composite Z-score in assay [2] is 0.903 (inactive).
Take `COCCCNC(=O)[C@@]1(Cc2ccccc2I)c2ccccc2C(=O)N(C2CCCCC2)[C@H]1c1ccc(CO)cc1`: the composite z-score in assay [1] is 0.653; in assay [3], -0.0377; in assay [4], -0.112; in assay [5], 0.544; in [6], 2.36; in assay [7], 0.386. Further, the composite z-score in assay [8] was 1.03; in assay [9], -0.415; in [10], 0.75. In assay [2], the composite Z-score is 0.732 (inactive).
Turning to `COc1ccc(CCNC(=O)[C@@]2(c3ccc([N+](=O)[O-])cc3)CC(=O)N(C3CCCCC3)[C@@H]2c2ccc(CO)cc2I)cc1`, the composite z-score in [1] was -0.127; in [3] it was 0.0293; in [4], 0.0254; in assay [5], 0.364; in assay [6], 1.52; in assay [7], 0.89. Further, the figures for the composite z-score in assay [8], in assay [9] and in [10] were 0.962, 0.252 and 0.754, respectively. The composite Z-score in assay [2] is 0.931 (inactive).
Turning to `O=C1NC(=O)C2C1C=CC(C(O)C(O)CO)N2Nc1ccccn1` (stereo not given), the composite z-score was 0.319 in assay [1]; 0.0026 in assay [3]; -0.207 in assay [4]; 0.315 in assay [5]; 0.344 in assay [6]; 0.635 in assay [7]. The composite z-score in assay [8] is 0.523; in assay [9], 0.105; in assay [10] it was 0.932. Besides, in assay [2], the composite Z-score was 0.035 (inactive).
For `[N-]=[N+]=NCc1ccccc1[C@H]1OC(c2ccc(OCCCO)cc2)=N[C@@]1(CCS(=O)(=O)c1ccccc1)C(=O)NCCN1CCOCC1`, the composite z-score in [1] was found to be 0.888; in [3] it was 0.596; in [4], 0.163; in [5] it was 0.621; in [6] it was 2.76; in assay [7] it was 0.654. Besides, the composite z-score is 1.3 in assay [8], -0.222 in assay [9] and 0.944 in assay [10]. The composite Z-score in [2] is 0.516 (inactive).
`COC(=O)[C@@]1(Cc2ccc(OC)cc2)[C@H]2c3cc(C(=O)N(C)C)n(Cc4c(CO)[nH]cc(C)c4=O)c3C[C@H]2CN1C(=O)c1ccccc1`: the composite z-score was 0.302 in assay [1]; 0.23 in assay [3]; 0.484 in [4]; 0.876 in assay [5]; 2.97 in [6]; 0.221 in assay [7]. The composite z-score in assay [8] was 0.55; in assay [9], -0.31; in assay [10] it was 0.554. Besides, the composite Z-score in assay [2] is 0.0713 (inactive).
For `COc1c(C)cc(-c2nc(-c3ccccc3)c3c(c2C)CO[Si]3(C(C)C)C(C)C)cc1C`, the composite z-score in assay [1] is -0.116; in assay [3] it was 0.178; in assay [4], -0.0048; in assay [5] it was -0.0127; in [6] it was 0.275; in assay [7], -0.314. The results for the composite z-score in assay [8], in [9] and in [10] were 0.214, 0.264 and -0.53, respectively. Further, in assay [2], the composite Z-score was 0.257 (inactive).
For `Cc1cccc([C@H]2C[C@H]3C(Br)=C[C@@]2(CO)C(=O)[C@]32CO2)c1`, the composite z-score in assay [1] is -0.155; in assay [3], -0.108; in [4], -0.147; in assay [5] it was 0.362; in assay [6], 0.182; in assay [7], -0.24. Besides, the figures for the composite z-score in assay [8], in assay [9] and in assay [10] were 0.671, -0.15 and -0.0472, respectively. Also, the composite Z-score in assay [2] was -0.288 (inactive).
On to `COCCCNC(=O)[C@]1(Cc2ccccc2CN=[N+]=[N-])N=C(c2ccc(OCCCO)cc2)O[C@@H]1c1ccccc1N=[N+]=[N-]`, for which the composite z-score in assay [1] is 0.835; in [3] it was 0.805; in [4], 0.188; in assay [5], 0.525; in [6], 2.24; in [7], 0.152. In addition, the composite z-score in assay [8] is 1.34; in assay [9], -0.992; in [10], 1.05. For the same molecule, in [2], the composite Z-score was -0.217 (inactive).
With `Cc1ccc(S[C@]2(C(=O)NCc3ccccc3)CC(=O)N(Cc3ccccc3Cl)[C@@H]2c2ccc(CO)cc2)cc1`, the composite z-score in assay [1] was -0.447; in assay [3] it was -0.511; in assay [4] it was -0.149; in [5], 0.762; in assay [6], 0.397; in assay [7] it was 0.197. For the same molecule, the composite z-score in assay [8] was 0.472; in assay [9], -0.78; in assay [10] it was 0.439. In addition, the composite Z-score in [2] was -0.608 (inactive).
Regarding `C=CCC(OC(C)=O)[C@@H]1[C@@H](N(Cc2ccc(-c3ccccc3)cc2)C(=O)Cc2ccc(OC)cc2)c2cc(OCCCO)ccc2N1C(=O)c1ccc2ccccc2c1` (stereo not given in full), the composite z-score in [1] was 0.234; in assay [3], -0.043; in assay [4], -0.176; in assay [5], 0.269; in assay [6], 0.198; in assay [7] it was 0.165. Moreover, the composite z-score in [8] was 0.0843; in assay [9], -0.225; in assay [10] it was 0.134. Further, the composite Z-score in assay [2] was -0.0949 (inactive).
`CC(C)C[C@@H]1NC(=O)[C@H]2C[C@@H](C(=O)O)[C@@H](c3cccc(OCCO)c3)N2C1=O`: the composite z-score in assay [1] was -0.371; in [3], -0.0014; in assay [4], -0.0761; in assay [5], 0.265; in assay [6], 1.38; in [7] it was 0.327. The figures for the composite z-score in [8], in [9] and in assay [10] were 0.531, 1.12 and 0.587, respectively. For the same molecule, in assay [2], the composite Z-score is -0.12 (inactive).
As to `O=C1OCC=C[C@H]2OC34C=CCN(Cn5nnc6ccccc65)C(=O)[C@H]3N(CCO)C(=O)[C@@H]4[C@@H]12` (stereo not given in full), the composite z-score in assay [1] is -1.46; in assay [3], -0.173; in assay [4], -0.171; in [5] it was 0.935; in [6], 0.32; in [7], -0.137. Also, the composite z-score in assay [8] is 0.184; in assay [9], -1.43; in assay [10], -0.941. In addition, in assay [2], the composite Z-score is -0.358 (inactive).
Take `C=C(/C=C\CNS(=O)(=O)c1ccc(C)cc1)[C@H](O)[C@H]1CCCN1S(=O)(=O)c1ccccc1[N+](=O)[O-]`: the composite z-score in assay [1] was 0.678; in assay [3], 0.0026; in [4] it was -0.147; in assay [5] it was 0.319; in [6], 0.119; in [7], -0.538. For the same molecule, the composite z-score in [8] stood at 0.127; in [9] it was 0.411; in assay [10] it was 0.152. The composite Z-score in assay [2] is -0.429 (inactive).
Take `COC(=O)[C@]1(Cc2ccccc2CN=[N+]=[N-])N=C(c2ccc(OCCCO)cc2)O[C@@H]1c1ccccc1N=[N+]=[N-]`: the composite z-score in [1] was -0.427; in assay [3], 0.0026; in assay [4], 0.015; in assay [5] it was 0.518; in [6], 0.999; in [7] it was 1.47. For the same molecule, the figures for the composite z-score in [8], in assay [9] and in assay [10] were 0.163, 0.62 and 0.91, respectively. Besides, the composite Z-score in assay [2] is -0.741 (inactive).
